{
  "source": "PubChem BioAssay AID485364",
  "about": "(National Center for Advancing Translational Sciences (NCATS), 2010)",
  "note": "Among all 360,000 compounds or so, about 11,000 (3.1%) were called active. Another 4% or so got no clear call; they are omitted. Calls follow the shape of the dose curve; as a rule, active = well fitted inhibition curve with a large enough effect; inconclusive = small, poorly fitted or top-dose-only effect; inactive = no such curve, though single readings can be large or run the other way. What follows is part of a selection rich in actives, with near analogues and random picks from the rest. Entries that show only a call come without a potency. Potency is read from the fitted curve at half-maximal effect.",
  "data": [
    {"target": "Schistosoma mansoni thioredoxin glutathione reductase (TGR) (UniProt Q962Y6)", "assay": "qHTS Assay for the Inhibitors of Schistosoma Mansoni Peroxiredoxins; also: nearly all actives have a fitted effect of over 60% in size", "conditions": "purified TGR, DTNB reduction, TNB absorbance 405 nm; series mostly up to 114 µM", "how_it_was_run": "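First, TGR (20 nM dispensed) and NADPH were mixed with compound. Second, a 15 min room-temperature incubation followed. Third, further NADPH and then DTNB were added to start the reaction. Finally, TNB absorbance was monitored kinetically.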", "values": [
      {"compound": "COc1cc(OC)cc(C(=O)NCCc2csc3nc(-c4ccccc4F)nn23)c1", "Potency": "inactive"},
      {"compound": "COc1ccccc1-c1nnc(C2CCN(C(=O)c3ccc(Cl)cc3)CC2)o1", "Potency": "inactive"},
      {"compound": "COc1ccc(S(=O)(=O)c2c(Nc3ccc(C)cc3)sc(C(=O)c3ccc(C)cc3)c2N)cc1", "Potency": "inactive"},
      {"compound": "COc1ccc(C(=O)Nc2ccc(-n3nncc3-c3ccccc3)cc2)cc1OC", "Potency": "inactive"},
      {"compound": "COc1ccccc1N1CCN(C(=O)C2CCN(S(=O)(=O)c3c(C)noc3/C=C/c3ccc(C)cc3)CC2)CC1", "Potency": "inactive"},
      {"compound": "CO/N=C/c1ccc(N2CCN(C(=O)c3cccc(Cl)c3)CC2)c([N+](=O)[O-])c1", "Potency": "inactive"},
      {"compound": "COc1ccc(CCNc2ncnc3c2cnn3-c2ccc(C)cc2)cc1", "Potency": "inactive"},
      {"compound": "Cc1ccc(-c2cc(C(=O)N/N=C/C=C/c3ccco3)c3ccccc3n2)cc1C", "Potency": "39.8 µM (active)"},
      {"compound": "CCOC(=O)C1(CCc2ccccc2)CCN(Cc2ccco2)CC1", "Potency": "inactive"},
      {"compound": "Cc1ccccc1NC(=S)Nc1cccc([N+](=O)[O-])c1", "Potency": "44.7 µM (active)"},
      {"compound": "COc1ccc(-c2cn3c(C)c(C(=O)Nc4cc(C)cc(C)c4)sc3n2)cc1", "Potency": "inactive"},
      {"compound": "COC(=O)Cc1ccc(NC(=S)NCc2ccco2)cc1", "Potency": "inactive"},
      {"compound": "CCCN(CCC)C(=O)C(Cc1ccccc1)NS(=O)(=O)c1ccc2c(c1)c(=O)n(C)c(=O)n2C", "note": "(centres undefined)", "Potency": "inactive"},
      {"compound": "O=C(Cc1ccccc1)Nc1cccc(C(=O)N/N=C/c2ccco2)c1", "Potency": "inactive"},
      {"compound": "COc1ccc(-c2cc(NCc3ccc(F)cc3)n3cnnc3n2)cc1", "Potency": "inactive"},
      {"compound": "CCOC(=O)c1c(S(=O)(=O)NCC(=O)Nc2ccc(Cl)c(C(F)(F)F)c2)c(C)n(C)c1C", "Potency": "inactive"},
      {"compound": "COc1cccc(N2CC(NS(=O)(=O)c3ccc(Cl)cc3)CC2=O)c1", "note": "(centres undefined)", "Potency": "inactive"},
      {"compound": "CCOc1ccccc1NC(=O)CCc1nnc2ccc(NCc3ccco3)nn12", "Potency": "inactive"},
      {"compound": "Cc1cc2cc(CNC(=O)c3cccs3)ccc2[nH]1", "Potency": "31.6 µM (active)"},
      {"compound": "O=C(CNC(=O)c1ccccc1)Oc1ccc([N+](=O)[O-])cc1", "Potency": "11.2 µM (active)"},
      {"compound": "COc1ccc(-n2nnnc2SCC(=O)NCc2cccs2)cc1", "Potency": "inactive"},
      {"compound": "Cc1ccc(OCC(=O)c2cc(C)n(Cc3ccco3)c2C)c([N+](=O)[O-])n1", "Potency": "35.5 µM (active)"},
      {"compound": "C/C(=N\\NC(=O)c1ccc2ccccc2c1)c1cccnc1", "Potency": "inactive"},
      {"compound": "O=C(NC1CC(=O)N(c2ccc(Cl)cc2)C1)C1CCCC1", "note": "(centres undefined)", "Potency": "inactive"},
      {"compound": "CCOc1ccc(CNC(=O)Cn2cc3c(n2)-c2c(oc(C(=O)N4CCCC4)c2C)CC3)cc1", "Potency": "inactive"},
      {"compound": "Cc1[nH]n(C)c(=O)c1C(=O)c1c(-c2c(Cl)cccc2Cl)noc1C", "Potency": "25.1 µM (active)"},
      {"compound": "Cc1ccc2c(=O)c(C(=O)c3ccc(F)cc3)cn(CC(=O)NC3CCCCC3)c2n1", "Potency": "inactive"},
      {"compound": "COCC(C)NS(=O)(=O)c1ccc(N2CCCCS2(=O)=O)cc1", "note": "(centres undefined)", "Potency": "inactive"},
      {"compound": "COc1cc2ccccc2cc1C(=O)Nc1cccc(-c2nc3ccccc3o2)c1", "Potency": "inactive"},
      {"compound": "COc1ccc(C)cc1NC(=O)CCc1c(C)nn(-c2ccc(N3CCOCC3)nn2)c1C", "Potency": "inactive"},
      {"compound": "CCOc1ccccc1NC(=O)NC1CCCCCCC1", "Potency": "inactive"},
      {"compound": "COc1ccc(CNC(=O)CSc2nc3ccccc3nc2Cc2ccccc2)cc1", "Potency": "inactive"},
      {"compound": "Cc1cccc(OCCSc2nc3ccccc3n2CC(=O)N2CCCCC2)c1C", "Potency": "inactive"},
      {"compound": "CCCCn1c(=N)c(S(=O)(=O)c2ccccc2)cc2c(=O)n3cccc(C)c3nc21", "Potency": "inactive"},
      {"compound": "Cn1c(C(=O)N2CCC(C(N)=O)CC2)cc2c(=O)n(C)c3ccccc3c21", "Potency": "inactive"},
      {"compound": "COc1cc2nc(SCc3ccc(F)cc3)n3nc(CCn4c(C)nc5ccccc54)nc3c2cc1OC", "Potency": "inactive"},
      {"compound": "COc1ccc(Cc2nc3ccc(C(=O)NCc4ccc(OC)cc4OC)cc3o2)cc1", "Potency": "inactive"},
      {"compound": "COc1ccc(OCCCC(=O)Oc2ccc(OC)cc2)cc1", "Potency": "inactive"},
      {"compound": "CCOc1ccccc1CNC(=O)c1ccc2c(c1)nc1n2CCC(C)C1", "note": "(centres undefined)", "Potency": "inactive"},
      {"compound": "CC(=O)n1c(C=Nc2ccccc2)c(O)c2ccccc21", "Potency": "inactive"},
      {"compound": "COc1ccc(NC(=O)c2ccc3nc(C(C)C)oc3c2)cc1OC", "Potency": "inactive"},
      {"compound": "COC(=O)COc1ccc2c(c1C)O/C(=C\\c1ccco1)C2=O", "Potency": "10 µM (active)"},
      {"compound": "O=C(Nc1ccc2nc(SCC(=O)N3CCCc4ccccc43)sc2c1)c1ccc(F)cc1", "Potency": "inactive"},
      {"compound": "CCn1c(=O)c(=O)[nH]c2c(=O)oc3ccc(S(=O)(=O)Nc4ccc(OC)cc4)cc3c21", "Potency": "35.5 µM (active)"},
      {"compound": "Cc1ccccc1C(=O)Nc1sc2c(c1C(=O)N1CCC(C)CC1)CCCC2", "Potency": "inactive"},
      {"compound": "COc1ccc(Cl)cc1NC(=O)c1sc2nc3c(cc2c1N)CN(C)CC3", "Potency": "inactive"},
      {"compound": "Cc1cc(NC(=O)CS(=O)(=O)c2cn(C)c3ccccc23)no1", "Potency": "28.2 µM (active)"},
      {"compound": "COc1ccc(S(=O)(=O)Nc2ccc3oc(C)c(C(C)=O)c3c2)cc1", "Potency": "inactive"},
      {"compound": "COC(=O)C1=C(C)N(C)C(C)=C(C(=O)OC)C1c1cccc(Br)c1", "Potency": "inactive"}
    ]}
  ]
}
